Screening data (PubChem)
Most compounds without a hit are left out; they make up all but 2.2% or so of the library.
OPRM1-OPRD1 ag: OPRM1-OPRD1 heterodimerization agonism; AID 504326; hit rate 0.3% among 340,000; activation, % at 9.3 µM; P35372+P41143; cells, luminescence; in the data active = activation above about 18%
OPRM1-OPRD1 inv: mu-delta opioid heterodimer inverse agonism; P35372+P41143; cell-based MOR-DOR heterodimer luminescence; inhibition, % at 9.3 µM; hit rate 0.21% among 340,000; AID 504357; in the data active = inhibition above about 22%, passing the limit was not always enough
HTR5A ag ctr: HTR5A agonism, opioid heterodimer counter-screen | P47898 | HTR5A agonist assay, luminescence, cell-based | activation, % at 9.3 µM | hit rate 0.61% among 340,000; in the data active = activation mostly above about 9.5%, no sharp cut-off; inactive = mostly below about 7.6%
Target sequence (P47898 whole entry, looked up): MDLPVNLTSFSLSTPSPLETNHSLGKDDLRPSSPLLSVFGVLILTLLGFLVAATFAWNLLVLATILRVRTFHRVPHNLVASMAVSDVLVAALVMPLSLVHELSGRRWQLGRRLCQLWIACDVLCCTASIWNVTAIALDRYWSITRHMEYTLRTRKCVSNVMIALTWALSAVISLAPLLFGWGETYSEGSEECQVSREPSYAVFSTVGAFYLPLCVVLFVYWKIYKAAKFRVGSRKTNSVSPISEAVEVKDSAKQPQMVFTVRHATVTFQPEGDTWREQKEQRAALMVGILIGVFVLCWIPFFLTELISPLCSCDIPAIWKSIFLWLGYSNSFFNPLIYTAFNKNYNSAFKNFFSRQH
sPLA2-III inh: Inhibits HGIII-sPLA2 liposome hydrolysis, primary screen. Q9NZ20. QFRET BODIPY PC-A2 liposome hydrolysis, fluorescence. inhibition, % at 12.2 µM. hit rate 0.56% among 370,000. AID 743126;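 active = inhibition above mean plus 3 SD of compounds lying within the high and low control bounds, cut at about 19% in these data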
HTR5A inv ctr: counter-screen for OPRM1-OPRD1 inverse agonists: human HTR5A inverse agonism; P47898; HTR5A cell line, luminescence; inhibition, % at 9.3 µM; hit rate 0.083% among 340,000; in the data active = inhibition mostly above about 23%, no sharp cut-off; inactive = mostly below about 18%
m5-HT2A agonist: mouse HTR2A agonism via beta-arrestin recruitment | P35363 | CHO-K1 mHTR2A beta-arrestin complementation, luminescence; percent of 30 µM serotonin response | activation, % at 7.6 µM | hit rate 0.66% among 360,000;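 active = activation above a run cutoff, the mean activation of all tested compounds plus 3 SD, cut at about 14% in these data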
Hits are given with their value; n = inactive; x = not tested or not shown.

SMILES	OPRM1-OPRD1 ag	OPRM1-OPRD1 inv	HTR5A ag ctr	sPLA2-III inh	HTR5A inv ctr	m5-HT2A agonist
COc1ccc(-n2nnnc2C(CCc2ccccc2)N2CCN(C/C=C/c3ccccc3)CC2)cc1 (stereo unspecified)	x	x	x	n	x	n
O=C(CSc1nnc(SCc2ccccc2)s1)N/N=C/c1ccc(Cl)cc1Cl	n	n	n	n	n	n
CCOc1cc(/C=N/NC(=O)c2ccncc2)ccc1OC(=O)c1ccccc1	n	n	n	n	n	n
O=C(Cn1nnc(-c2ccc(N3CCOCC3)cc2)n1)c1ccc(F)cc1	x	x	x	n	x	x
O=C(CN1C(=O)NC2(CCCCCCC2)C1=O)N1CCc2ccccc2C1	n	n	n	n	n	n
Cc1c(/C=N/Nc2nc3ccccc3[nH]2)c2ccccc2n1C	n	n	n	n	n	n
O=C(NC1CCCC1)[C@@H]1CSC2c3ccccc3C(=O)N21 (stereo partly specified)	n	n	n	n	n	n
O=c1cnn([C@@H]2O[C@H](CO)[C@@H](O)[C@H]2O)c(=O)[nH]1	n	n	n	x	n	22
CC(=O)N1C[C@@H](CO)[C@@H](N(C)C(=O)Nc2cccc3ccccc23)C[C@H]1c1ccccc1	x	x	x	n	x	x
CCn1nc(C(=O)OCC(=O)N2CCc3ccccc32)c2ccccc2c1=O	n	n	13.9	n	n	n
CCOC(=O)c1sc(NC(=O)CN(CC(C)C)CC(C)C)c(C(=O)OCC)c1C	n	n	13.5	n	n	n
CCOC(=O)c1ccc(N=CC2=C(O)CC(C)(C)CC2=O)cc1	n	n	n	n	n	n
CCCC(=O)NC(c1ccc(C)cc1)c1ccc2cccnc2c1O (stereo unspecified)	n	n	n	x	n	n
CC(C)C(=O)NC(c1cccc([N+](=O)[O-])c1)c1ccc2cccnc2c1O (stereo unspecified)	n	n	n	22.5	n	n
Cc1ccc(N(CC(=O)NCC2CCCO2)S(=O)(=O)c2ccccc2)c(C)c1 (stereo unspecified)	n	n	14.0	n	n	n
COc1ccc(C(=O)/C(=C\c2ccco2)N2C=CC=CC2=C(C#N)C#N)cc1	n	32.9	n	x	n	n
COC(=O)c1cccc(Cn2ccc3ccc(-c4ccc5ccn(C(=O)c6ccc(C)cc6)c5c4)cc32)c1	x	x	x	n	x	x
O=C(c1ccccc1F)N1C(=O)c2cccc3cccc1c23	n	n	12.2	n	n	n
COC(=O)[C@]12C[C@H](CC(=O)NCC34CC5CC(CC(C5)C3)C4)C(=O)N(CCC3=CCCCC3)C1=C[C@H](C1CCCC1)O[C@@H]2C	x	x	x	n	x	x
O=C(CN1C(=O)NC2(CCCC2)C1=O)N1CCN(S(=O)(=O)c2ccccc2[N+](=O)[O-])CC1	n	n	9.5	n	n	n
Cc1ccc(S(=O)(=O)Nc2ccc(S(=O)(=O)Nc3cc(C)nc(C)n3)cc2)cc1	n	n	n	n	n	n
O=S(=O)(NN=C1CCCCCC1)c1ccccc1	n	n	13.0	n	n	n
O=C(CSc1cccc[n+]1[O-])c1ccc(Cl)s1	n	n	13	n	n	n
CC[C@@H](C(=O)[C@@H](C)[C@@H](O)[C@H](C)[C@@H]1O[C@@H]([C@@H](CC)C(=O)O)CC[C@@H]1C)[C@H]1O[C@]2(C=C[C@@H](O)[C@]3(CC[C@@](C)([C@H]4CC[C@](O)(CC)[C@H](C)O4)O3)O2)[C@H](C)C[C@@H]1C	104	n	40	n	n	23
COc1cc(N=Nc2ccc(C)cc2S(N)(=O)=O)c(C)cc1N	n	n	9.8	n	n	n
SMILES	OPRM1-OPRD1 ag	OPRM1-OPRD1 inv	HTR5A ag ctr	sPLA2-III inh	HTR5A inv ctr	m5-HT2A agonist
CC[C@@H](C)[C@H](CN[C@H](CNC)C(C)C)NC[C@@H](C)c1ccc(CC(C)C)cc1	n	n	n	n	n	n
Cc1c([N+](=O)[O-])cc(C(=O)Nc2ccc3ncccc3c2)cc1[N+](=O)[O-]	n	n	9.5	n	n	n
CCOc1ccccc1C(=O)Nc1ccc(C(=O)NCC2COc3ccccc3O2)cc1 (stereo unspecified)	x	x	x	n	x	x
COc1ccccc1NC(=O)Nc1nnc(C(C)c2ccccc2)s1 (stereo unspecified)	n	n	11.5	n	n	n
COC(=O)C[C@H]1CC[C@H]2[C@H](COc3ccc(NS(=O)(=O)c4cccc(OC)c4)cc3C(=O)N2C)O1	x	x	x	n	x	x
CCCCOc1ccc(C2(C)CC(=O)NC2=O)cc1 (stereo unspecified)	n	n	11.5	n	n	n
Cc1ccc(NC(=O)COC(=O)C2CC2(Cl)Cl)cc1C (stereo unspecified)	n	n	9.0	n	n	n
NC(=O)C1CCN(c2ncc(Br)s2)CC1	x	x	x	n	x	x
CCOc1ccc(C(=O)CCc2nc3ccccc3s2)cc1	n	n	n	n	n	21
CCN(CC(=O)Nc1c(F)cccc1F)C(=O)c1cc(S(=O)(=O)N(CC)CC)ccc1N1CCCCC1	n	n	n	n	n	n
CCC(CC)C(=O)c1c[nH]c(C(=O)NCc2ccccn2)c1	n	n	9.1	n	n	n
O=C(NCc1cccs1)C1C2C=CC3(CN(Cc4ccccc4)C(=O)C13)O2 (stereo unspecified)	x	x	x	n	x	x
Cc1cc(C(=O)O[C@H]2CCC[C@@]3(C(=O)N(Cc4ccccc4)c4ccccc43)[C@H]2NC(=O)CCc2ccccc2)no1	x	x	x	n	x	x
COc1cccc(CNC(=O)CCS(=O)(=O)c2cccc3nonc23)c1	n	n	13	n	n	n
COC(=O)C1CN(Cc2ccc(Cl)cc2)CCS(=O)(=O)N1Cc1cn(Cc2ccccc2)nn1 (stereo unspecified)	x	x	x	n	x	x
Cc1c(NCc2nc3ccccc3[nH]2)c(=O)n(-c2ccccc2)n1C	n	n	12.1	n	n	n
CC(=O)Nc1ccc(-n2cc(-c3ccccc3)[nH]c2=S)cc1	n	n	n	n	n	n
O=C(NCc1ccccc1Cl)c1ccc(S(=O)(=O)N2CCCC2)cc1	n	n	11.3	n	n	n
CC(C)CN1C(=O)C[C@]2(C(=O)N(C)c3ccc(NS(=O)(=O)C4CCCCC4)cc32)C1c1ccccc1 (stereo partly specified)	x	x	x	n	x	x
Cc1ccc2[nH]c(=O)c(C(c3nnnn3Cc3ccccc3)N3CCc4ccccc43)cc2c1 (stereo unspecified)	n	n	n	n	n	n
Cc1ccc(Cl)cc1N1CCN(C(=O)c2noc(C(C)C)c2[N+](=O)[O-])CC1	52	n	42	n	n	n
C[C@@H]1CCCN1c1cccc2c1S(=O)(=O)N1CC[C@@H](C1)O2	x	x	x	n	x	x
O=C(NCc1ccccc1F)c1ccc(S(=O)(=O)N2CCCC2)cc1	x	x	x	n	x	n
